# PubChem BioAssay (NCI)
# Compounds without any hit were thinned out: in the full panel of roughly 83,000, 20% have a hit.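 Cell lines were cultured in 96-well plates, exposed to a single compound concentration, and assessed for percent growth 48 hours later.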 The source made the active and inactive calls. How the source made its calls: active means growth percent below 10; inactive means the rest.
# Columns and labels:
# Experiment in all cases: NCI-60 one-dose screen, 48 h (100 = growth as untreated, 0 = no growth, -100 = all killed)
# SR leukemia = conditions: 10 µM unless noted
# RPMI-8226 leukemia = conditions: 10 µM unless noted
# OVCAR-8 ovarian = conditions: 10 µM unless noted
# OVCAR-5 ovarian = conditions: 10 µM unless noted
# OVCAR-4 ovarian = conditions: 10 µM
# IGROV1 ovarian = conditions: 10 µM unless noted
# HS 578T breast = conditions: 10 µM unless noted
# NCI/ADR-RES ovarian = conditions: 10 µM unless noted
# T-47D breast = conditions: 10 µM unless noted
# BT-549 breast = conditions: 10 µM unless noted
# MDA-MB-435 melanoma = conditions: 10 µM unless noted
# SW-620 colon = conditions: 10 µM unless noted
# HCT-116 colon = conditions: 10 µM unless noted
# HCC-2998 colon = conditions: 10 µM unless noted
# KM12 colon = conditions: 10 µM unless noted
# OVCAR-3 ovarian = conditions: 10 µM unless noted
# MCF7 breast = conditions: 10 µM unless noted
SMILES,growth (SR leukemia),growth (RPMI-8226 leukemia),growth (OVCAR-8 ovarian),growth (OVCAR-5 ovarian),growth (OVCAR-4 ovarian),growth (IGROV1 ovarian),growth (HS 578T breast),growth (NCI/ADR-RES ovarian),growth (T-47D breast),growth (BT-549 breast),growth (MDA-MB-435 melanoma),growth (SW-620 colon),growth (HCT-116 colon),growth (HCC-2998 colon),growth (KM12 colon),growth (OVCAR-3 ovarian),growth (MCF7 breast)
O=C(Nc1ccc(F)cc1)c1ccccc1,88.8% (inactive),102% (inactive),105% (inactive),105% (inactive),100% (inactive),110% (inactive),107% (inactive),98.9% (inactive),104% (inactive),84.8% (inactive),97.3% (inactive),101% (inactive),103% (inactive),109% (inactive),104% (inactive),,
CNC(=O)c1cc(Oc2ccc3nc(NC(=O)c4ccc5ncccc5c4)sc3c2)ccn1,88.8% (inactive),71.9% (inactive),100% (inactive),106% (inactive),87.4% (inactive),93.3% (inactive),,88.8% (inactive),51.3% (inactive),82.4% (inactive),,112% (inactive),103% (inactive),106% (inactive),101% (inactive),98.9% (inactive),88% (inactive)
N#CC1C(=O)NC(c2ccccc2[N+](=O)[O-])c2sc3c(F)cccc3c21 (stereo not given),67.9% (inactive),41.3% (inactive),75% (inactive),-15.1% (active),-0.483% (active),0.306% (active),,68.5% (inactive),2.51% (active),89.2% (inactive),102% (inactive),21.9% (inactive),11% (inactive),93.8% (inactive),91.4% (inactive),-14.5% (active),23.4% (inactive)
COc1cc(C)cc2oc3oc(=N)c(C(=O)c4ccccc4)cc3c(=O)c12,94.5% (inactive),116% (inactive),105% (inactive),95.2% (inactive),105% (inactive),93.9% (inactive),,106% (inactive),103% (inactive),,102% (inactive),104% (inactive),93.9% (inactive),108% (inactive),104% (inactive),101% (inactive),96.2% (inactive)
CCc1ccc(NC(=O)N[C@@H](Cc2cc(F)cc(F)c2)C(=O)N[C@@H]2C(=O)N3C[C@H](O)C[C@H]3C(=O)N3CCOC[C@H]3C(=O)N[C@@H](C)C(=O)N3C[C@H](C)C[C@H]3C(=O)O[C@H]2C)cc1,48.3% (inactive),17.2% (inactive),62.3% (inactive),46.3% (inactive),12.8% (inactive),49.4% (inactive),41.2% (inactive),107% (inactive),,11.3% (inactive),21.5% (inactive),48.5% (inactive),13.7% (inactive),32.1% (inactive),42.7% (inactive),16.8% (inactive),24.1% (inactive)
CC(C)(C)c1cc(C(=O)N2CCC(C(=O)NCCN)CC2)cc(C(C)(C)C)c1,98.4% (inactive),94.4% (inactive),99% (inactive),98.9% (inactive),105% (inactive),95.6% (inactive),92% (inactive),104% (inactive),,95.4% (inactive),98% (inactive),103% (inactive),99.4% (inactive),106% (inactive),105% (inactive),104% (inactive),92% (inactive)
Clc1ccc2nc(-c3ccc(-c4ccc(/C=N/NC5=NCCN5)cc4)s3)cn2c1,8.33% (active),53.5% (inactive),102% (inactive),107% (inactive),87.1% (inactive),94.6% (inactive),92.6% (inactive),99.3% (inactive),,91.6% (inactive),101% (inactive),29.7% (inactive),86.8% (inactive),109% (inactive),103% (inactive),109% (inactive),79.4% (inactive)
CCOC(=O)c1nn(C2CCCCO2)c2ccc(NS(=O)(=O)c3ccc(C)cc3)cc12 (stereo not given),107% (inactive),98.3% (inactive),96.9% (inactive),110% (inactive),87.2% (inactive),102% (inactive),94.9% (inactive),99.6% (inactive),,91.8% (inactive),100% (inactive),98.1% (inactive),87.8% (inactive),107% (inactive),104% (inactive),104% (inactive),93.1% (inactive)
CN(C)CCOc1ccc(/C(=C(/CCCl)c2ccccc2)c2ccccc2)cc1,-17% (active),-11.4% (active),26.7% (inactive),47% (inactive),32.9% (inactive),30.5% (inactive),,14.1% (inactive),25.6% (inactive),,-7.62% (active),15.8% (inactive),6.56% (active),-41.2% (active),-47.4% (active),12.9% (inactive),3.24% (active)
Cc1ccccc1-n1nnc(C(=O)Nc2nc3ccc(F)cc3s2)c1C,55.9% (inactive),45% (inactive),73.2% (inactive),82.2% (inactive),10.6% (inactive),75.7% (inactive),73.6% (inactive),60.7% (inactive),,36.8% (inactive),59.2% (inactive),85.5% (inactive),46.5% (inactive),78.6% (inactive),72.4% (inactive),57.9% (inactive),65.3% (inactive)
COc1ccc2nc3cc(Cl)ccc3c(Nc3ccc(O)c(CN4CCCC4)c3)c2c1,0.0468% (active),-25.2% (active),-2.17% (active),57.4% (inactive),-4.45% (active),-26.3% (active),,3.27% (active),35.8% (inactive),79.2% (inactive),-61.5% (active),-65.7% (active),-45% (active),,19.2% (inactive),-32.1% (active),43.4% (inactive)
CCOC(=O)c1nn(C2CCCCO2)c2ccc(NC(=O)CSc3nc4ccccc4c(=O)[nH]3)cc12 (stereo not given),113% (inactive),101% (inactive),98.1% (inactive),115% (inactive),100% (inactive),101% (inactive),51.6% (inactive),107% (inactive),,89.6% (inactive),107% (inactive),105% (inactive),101% (inactive),115% (inactive),102% (inactive),106% (inactive),92.1% (inactive)
C=C(C)C1CCC2(C(=O)O)CCC3(C)C(CCC4C5(C)CCC(OC(=O)NCc6ccccc6)C(C)(C)C5CCC43C)C12 (stereo not given),41.7% (inactive),8.22% (active),45.5% (inactive),75.6% (inactive),30.7% (inactive),,84.7% (inactive),44.8% (inactive),33.9% (inactive),64.8% (inactive),58.7% (inactive),34.9% (inactive),18% (inactive),51.3% (inactive),28.1% (inactive),19% (inactive),
Cc1cccc(C[C@H](NC(=O)Nc2ccc(C)cc2F)C(=O)N[C@@H]2C(=O)N3C[C@H](O)C[C@H]3C(=O)N3CCN(C)C[C@H]3C(=O)N[C@@H](C)C(=O)N3C[C@H](C)C[C@H]3C(=O)O[C@H]2C)c1,34.5% (inactive),28.2% (inactive),50.8% (inactive),42.7% (inactive),12.9% (inactive),52.3% (inactive),50.8% (inactive),114% (inactive),,,21.8% (inactive),47.6% (inactive),14.8% (inactive),35.7% (inactive),43.7% (inactive),24.4% (inactive),26.7% (inactive)
Cn1cc(-c2nnc(-c3cn(C)c4ncc(Br)cc34)s2)c2cc(Br)ccc21,100% (inactive),87.4% (inactive),96.1% (inactive),88.6% (inactive),93.8% (inactive),73.9% (inactive),,102% (inactive),67.6% (inactive),96.2% (inactive),92.1% (inactive),96.4% (inactive),96.4% (inactive),103% (inactive),94.6% (inactive),100% (inactive),74.1% (inactive)
Cn1cc(-c2nnc(-c3cn(C)c4ncccc34)s2)c2ccccc21,26.5% (inactive),43.9% (inactive),90.9% (inactive),90% (inactive),81% (inactive),70.2% (inactive),83.7% (inactive),48% (inactive),,68.3% (inactive),9.15% (active),61.6% (inactive),76.6% (inactive),82.6% (inactive),25.4% (inactive),40.1% (inactive),58.6% (inactive)
Cn1cc(-c2nnc(-c3cn(C)c4ncc(Br)cc34)o2)c2ccccc21,52.7% (inactive),88.5% (inactive),93.4% (inactive),93.4% (inactive),90.3% (inactive),65.8% (inactive),89.6% (inactive),68.9% (inactive),,95.2% (inactive),27.4% (inactive),83.6% (inactive),98% (inactive),95.9% (inactive),56.3% (inactive),88.2% (inactive),44.7% (inactive)
